Results reported in ChEMBL document CHEMBL3988442, “University of Dundee, Small-Polar-MMV Screening Library” (2021).
The whole screen tested about 48,000 compounds, of which about 13,000 (27%) showed an effect of 50% or more. The list shows a part of the results.

System: Wolbachia pipientis
Assay: Anti-Wolbachia Cell-Based Screen
Format: functional
Set-up: scale not given: in the data most compounds retested in dose-response had high values
Settings: 5 µM

Going from `Cc1ccccc1N1CCCN(C(=O)c2nn(C)cc2Cl)CC1` to `Cc1ccccc1-n1cnc(Cl)c1C(=O)O`, the “Percent Effect” value rises from 7.51% to 65.1%.

First: O=C1CC(c2ccc(C(=O)O)cc2)c2ncn(-c3ccccc3Cl)c2N1 (centres undefined)
Second: O=C(O)c1c(Cl)ncn1-c1cccc2ccccc12
The “Percent Effect” value of the first is lower: 2.095% for the first, 101.1% for the second.

First: Cc1ccccc1N1CCN(C(=O)Cn2ccnc2)CC1=O
Second: CC(C(=O)N1CCC(Cc2ccc(F)cc2)CC1)n1ccnc1 (centres undefined)
The “Percent Effect” value of the first is lower: -5.789% for the first, -3.796% for the second.

First: Nc1nccnc1C(=O)N1CCN(Cc2cccc3ccccc23)CC1
Second: O=C1CCC(C(=O)N2CCOC(Cc3cccc4ccccc34)C2)=NN1 (centres undefined)
The “Percent Effect” value of the first is lower: -30.2% for the first, -9.724% for the second.

Compared with `Cc1ccc(-c2n[nH]cc2CNCC2CCN(CC(F)(F)F)C2)o1.Cl` (centres undefined), `CCOc1ccc2nc(CN3CCC(CNC(C)=O)C3)ccc2c1` (centres undefined) is higher in “Percent Effect” value: -7.389% for the first, 0.9569% for the second.

Compared with `Cc1cc(N2CCCN(C(C(=O)O)c3cccc(C)c3F)CC2)ccn1` (centres undefined), `Cc1cccc(NC2CCN(C(=O)Nc3ccc(F)c(F)c3)CC2)n1` is higher in “Percent Effect” value: 1.101% for the first, 86.81% for the second.

Going from `Cc1ccc2ncnc(N3CCOCC3c3c(C)nn(C)c3C)c2c1` (centres undefined) to `CCN(Cc1cccc(C(=O)Nc2ncc(C)s2)c1)[C@H]1COC[C@@H]1O`, the “Percent Effect” value falls from -2.563% to -30.5%.

Compared with `O=S(=O)(c1c(F)cccc1F)N1CCC(Cn2cccn2)CC1`, `CN1CSC[C@H]1C(=O)N1CCC(Cc2ccccc2F)CC1` is lower in “Percent Effect” value: 15.84% for the first, -34.6% for the second.

Compared with `Cc1nc(CN2CCC3(CCN(c4cnn(C)c4)C3=O)C2)cs1.O=C(O)C(F)(F)F` (centres undefined), `Cc1nc(CN2CCCC3(CCN(c4cnn(C)c4)C3=O)C2)cs1.O=C(O)C(F)(F)F` (centres undefined) is lower in “Percent Effect” value: 109% for the first, 93.19% for the second.

First: COCCN1CCCC2(CCN(c3ccsc3)C2=O)C1.O=C(O)C(F)(F)F (centres undefined)
Second: COCC(=O)NCC1Cn2nnc(-c3ccncc3)c2CO1.O=C(O)C(F)(F)F (centres undefined)
The “Percent Effect” value of the first is lower: -26.52% for the first, -3.08% for the second.

First: Cc1cccc(NC2CCN(C(=O)Nc3ccncc3)CC2)n1
Second: Cc1cccc(NC2CCN(C(=O)Nc3ccccn3)CC2)n1
The “Percent Effect” value of the first is higher: 110.6% for the first, 83.84% for the second.

Going from `Cc1cccc(NC2CCN(C(=O)Nc3cc(C)on3)CC2)n1` to `Cc1cccc(NC2CCN(C(=O)Nc3cn[nH]c3)CC2)n1`, the “Percent Effect” value rises from -9.175% to 110.2%.

Compared with `Cc1ccc(C(=O)Nc2cn[nH]c2)cn1`, `COc1cccc(OCC(=O)Nc2cc(C)cnc2OC)c1` is lower in “Percent Effect” value: 2.995% for the first, -3.039% for the second.

Compared with `O=C(Nc1ccc(F)c(Br)c1)N1CCCC1`, `Cc1cccc(NC2CCN(C(=O)Nc3cc(F)cc(F)c3)CC2)n1` is lower in “Percent Effect” value: 7.891% for the first, -9.024% for the second.

Compared with `O=C(CCn1ccc(=O)[nH]c1=O)N1CCC(OCc2cccnc2)CC1`, `CN1CSC[C@H]1C(=O)N1CCC(CCc2ccccc2)CC1` is lower in “Percent Effect” value: 17.72% for the first, -22.77% for the second.

Compared with `COCc1noc(C2(c3ccc(Br)cc3)CCOCC2)n1`, `N#Cc1ccc(N2CCCN(CCCn3cncn3)CC2)cc1` is higher in “Percent Effect” value: -15.05% for the first, -1.933% for the second.

First: CS(=O)(=O)CCCC(=O)N1CCN(CC2CC2)c2ccccc21
Second: CN1C[C@@H](N)C[C@H]1C(=O)N1CCC(CCCc2ccccc2)CC1
The “Percent Effect” value of the first is lower: -17.42% for the first, 99.37% for the second.

Going from `Cc1nc(N2CCC3(CCCNC3=O)C2)nc2c1CCCC2` (centres undefined) to `O=C1CCC2(CCCN(C(=O)c3cscn3)C2)CN1CCc1c[nH]cn1` (centres undefined), the “Percent Effect” value falls from 1.379% to -10.65%.

Compared with `O=C(C1CCS(=O)(=O)CC1)N1CCC(Cc2ccc(F)cc2)CC1`, `CCC(=O)N1CCCC1C(=O)N1CCC(Cc2ccc(F)cc2)CC1` (centres undefined) is higher in “Percent Effect” value: -5.215% for the first, 110.1% for the second.

First: CC(=O)N1CCCC1C(=O)N1CCC(=Cc2cccc(F)c2)CC1 (centres undefined)
Second: CN1C[C@@H](N)C[C@H]1C(=O)N1CCC(Cc2ccc(F)cc2)CC1
The “Percent Effect” value of the first is lower: -11.75% for the first, 81.94% for the second.

Compared with `CN1CCC(N(C)CCC(=O)N2CCC(Cc3ccc(F)cc3)CC2)C1` (centres undefined), `COCC[C@]1(O)CCN(C(=O)CCc2cnn(C)c2)C[C@H]1C` is higher in “Percent Effect” value: -0.3221% for the first, 4.52% for the second.

First: COCCCN1C(=O)CC[C@H]2CN(c3ccc(C(N)=O)cn3)CC[C@H]21
Second: COc1cccc(OCCCc2cncc(C(N)=O)c2)c1
The “Percent Effect” value of the first is lower: -7.977% for the first, -6.464% for the second.

Going from `O=C(O)C(F)(F)F.O=C([C@@H]1COC[C@H]2CN(C3CCCC3)C[C@H]21)N1CCCO1` to `Cn1cccc1C(=O)N[C@@H]1CN(Cc2cccs2)[C@@H]2COC[C@@H]21.O=C(O)C(F)(F)F`, the “Percent Effect” value falls from 17.11% to -0.8834%.

Compared with `N#Cc1cccn(CCOc2ccc(Cl)cc2)c1=O`, `COc1cccc(OCC(=O)NS(=O)(=O)c2cc(F)ccc2F)c1` is lower in “Percent Effect” value: 1.787% for the first, -14.39% for the second.

Going from `COc1cccc(OCC(=O)N(C)c2cccnc2N(C)C)c1` to `COc1ccc(CC(=O)N(C)c2cccnc2N(C)C)c(Cl)c1`, the “Percent Effect” value falls from 85.27% to 3.868%.

Going from `COc1cccc(OCC(=O)N(C)c2cccnc2)c1` to `COCC(=O)NC[C@@]1(COc2cccnc2)C[C@@H](O)[C@@H](O)C1.Cl`, the “Percent Effect” value falls from 104.9% to -0.8237%.

First: Cc1nc(C)n(CC2CCCCN2CCCC#N)n1 (centres undefined)
Second: c1cncc(-c2nnc([C@H]3CCN(CC4CCCCC4)C3)o2)c1
The “Percent Effect” value of the first is lower: 3.604% for the first, 11.75% for the second.

First: CCc1nnc(NC(=O)N(CCOC)Cc2ccc(C)o2)s1
Second: COCC(=O)NC[C@H]1CC[C@H](c2nnc(-c3ccncc3)o2)CC1
The “Percent Effect” value of the first is lower: -17.47% for the first, 130.9% for the second.

First: CN(CCCNC(=O)CN1CCS(=O)(=O)CC1)c1ccccc1
Second: COCC(=O)NC[C@H]1CC[C@H](c2nnc(-c3cccnc3)o2)CC1
The “Percent Effect” value of the first is lower: 9.575% for the first, 199.6% for the second.

First: c1cncc(-c2nnc([C@H]3CCN(CC4CC4)C3)o2)c1
Second: O=C(NC[C@H]1CC[C@H](c2nnc(-c3cccnc3)o2)CC1)C1CC1
The “Percent Effect” value of the first is lower: 10.36% for the first, 169.2% for the second.

First: O=C(c1cccnc1)C1CCCN(c2nnc(C3CC3)o2)C1 (centres undefined)
Second: c1cc(-c2nnc([C@H]3CCNC3)o2)ccn1
The “Percent Effect” value of the first is lower: -9.968% for the first, -9.06% for the second.

Going from `Cc1nc(C(C)C)sc1C(=O)N(C)Cc1nc(-c2ccccn2)no1` to `CC(CN(C)C(=O)c1cn(C)nc1-c1ccc(F)cc1F)C(=O)O` (centres undefined), the “Percent Effect” value rises from -7.076% to -1.433%.
